Where a name gives a salt, the structure may show the parent alone.
These molecules were tested on NCI-H1688 (assay: inhibition of cell viability relative to untreated control (fraction); higher = stronger growth inhibition, active = 0.5 or more). Settings: 30 µM; 24 h.
Method: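 Natural product library (TargetMol, 640 compounds) screened on NCI-H1688 SCLC cells at 30 µM for 24 h; viability by CCK-8 absorbance at 450 nm, normalised to untreated control and expressed as inhibition rate (fraction). Compounds with >50% reduction in viability were selected as hits.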
With `CC1=C2C(=O)[C@H]3[C@@H](CC=C4C[C@@H](O)CC[C@@]43C)[C@@H]2CC[C@]12O[C@@H]1C[C@H](C)CN[C@H]1[C@H]2C` [Jervine] the “inhibition of cell viability” value was 0.601 (active). For `C[C@@H]1CC[C@H]2[C@@H](C)C(=O)O[C@@H]3O[C@@]4(C)CC[C@@H]1[C@]32OO4` [Artemisinin], the “inhibition of cell viability” value was 0.118 (inactive). `C=C(C)[C@H]1Cc2c(ccc3c2O[C@@H]2COc4cc(OC)c(OC)cc4[C@@H]2C3=O)O1` [Rotenone] was tested, and the “inhibition of cell viability” value was 0.823 (active). `C[C@]12CC[C@H](O)CC1=CC[C@@H]1[C@@H]2CC[C@]2(C)C(=O)CC[C@@H]12` [Dehydroepiandrosterone] was tested, and the “inhibition of cell viability” value was 0.0365 (inactive). With `CCN1C[C@]2(COC)[C@H](O)C[C@H](OC)[C@@]34[C@@H]5C[C@@]6(O)[C@H](OC(=O)c7ccccc7)[C@@H]5[C@@](OC(C)=O)([C@@H]([C@H](OC)[C@H]23)[C@@H]14)[C@@H](O)[C@@H]6OC` [Aconitine] the “inhibition of cell viability” value was -0.116 (inactive). For `COc1ccc2c(c1OC)CN1CCc3cc4c(cc3C1C2)OCO4` (stereo not given) [Tetrahydroberberine THB], the “inhibition of cell viability” value was 0.0966 (inactive). With `CCC1(O)C(=O)OCc2c1cc1n(c2=O)Cc2cc3ccccc3nc2-1` (single isomer, unassigned; (+)) [(+)-Camptothecin] the “inhibition of cell viability” value was 0.979 (active). `CC[C@@]1([C@@H]2O[C@@H]([C@H]3O[C@@](O)(CO)[C@H](C)C[C@@H]3C)C[C@@H]2C)CC[C@H]([C@]2(C)CC[C@]3(C[C@H](O)[C@@H](C)[C@@H]([C@@H](C)[C@@H](OC)[C@H](C)C(=O)O)O3)O2)O1` [Monensin sodium salt] was tested, and the “inhibition of cell viability” value was 0.761 (active). For `C#C[C@]1(O)CC[C@H]2[C@@H]3CCC4=CC(=O)CC[C@]4(C)[C@H]3CC[C@@]21C` [Ethisterone], the “inhibition of cell viability” value was 0.178 (inactive). With `COc1cccc2c1cc([N+](=O)[O-])c1c(C(=O)O)cc3c(c12)OCO3` [Aristolochic Acid] the “inhibition of cell viability” value was 0.49 (inactive). `O=C(/C=C/c1ccccc1)OC[C@H]1O[C@@H](O[C@@H]2OC=C[C@H]3[C@H](O)[C@@H]4O[C@]4(CO)[C@@H]23)[C@H](O)[C@@H](O)[C@@H]1O` [Picroside I] was tested, and the “inhibition of cell viability” value was 0.253 (inactive). `CC(=O)[C@]1(O)CC[C@@]2(O)[C@]1(C)[C@H](OC(=O)/C=C(\C)C(C)C)C[C@@H]1[C@@]3(C)CC[C@H](O)CC3=CC[C@]12O` [Caudatin] was tested, and the “inhibition of cell viability” value was 0.161 (inactive). `NCCc1c[nH]c2ccccc12` [Tryptamine] was tested, and the “inhibition of cell viability” value was -0.188 (inactive). For `C[C@]12CC[C@H]3[C@@H](CCC4=CC(=O)CC[C@@]43C)[C@@H]1CC[C@@H]2O` [Testosterone], the “inhibition of cell viability” value was 0.182 (inactive). For `S=C=NCc1ccccc1` [Benzyl isothiocyanate], the “inhibition of cell viability” value was 0.59 (active). With `CNC(=O)Oc1ccc2c(c1)[C@]1(C)CCN(C)[C@@H]1N2C` [Physostigmine Salicylate] the “inhibition of cell viability” value was 0.126 (inactive). With `CCCCCCCCC(=O)NCc1ccc(O)c(OC)c1` [Nonivamide] the “inhibition of cell viability” value was -0.0291 (inactive). In the case of `CN1CCc2cc3c(cc2C1C1OC(=O)c2c1ccc1c2OCO1)OCO3` (single isomer, unassigned; (+)) [(+)-Bicuculline], the “inhibition of cell viability” value is reported as -0.023 (inactive). For `CCN1C[C@]2(OC(=O)c3ccccc3NC(C)=O)CC[C@H](OC)[C@@]34[C@@H]2C[C@@H]([C@@H]13)[C@@]1(O)C[C@H](OC)[C@H]2C[C@@H]4[C@]1(O)[C@H]2OC` [Lappaconitine], the “inhibition of cell viability” value was -0.0777 (inactive). With `CC[C@H](C)[C@H]1O[C@]2(C=C[C@@H]1C)C[C@@H]1C[C@@H](C/C=C(\C)[C@@H](O[C@H]3C[C@H](OC)[C@@H](O[C@H]4C[C@H](OC)[C@@H](O)[C@H](C)O4)[C@H](C)O3)[C@@H](C)/C=C/C=C3\CO[C@@H]4[C@H](O)C(C)=C[C@@H](C(=O)O1)[C@]34O)O2.CO[C@H]1C[C@H](O[C@H]2[C@H](C)O[C@@H](O[C@@H]3/C(C)=C/C[C@@H]4C[C@@H](C[C@]5(C=C[C@H](C)[C@@H](C(C)C)O5)O4)OC(=O)[C@@H]4C=C(C)[C@@H](O)[C@H]5OC/C(=C\C=C\[C@@H]3C)[C@]54O)C[C@@H]2OC)O[C@@H](C)[C@@H]1O` [Abamectin] the “inhibition of cell viability” value was 1.01 (active). `CN1[C@H]2C[C@H](OC(=O)[C@H](CO)c3ccccc3)C[C@@H]1[C@@H](O)C2` [Anisodamine] was tested, and the “inhibition of cell viability” value was 0.2 (inactive). For `O=C1C=CC[C@@H]2[C@H]3CCC[N+]4([O-])CCC[C@@H](CN12)[C@@H]34` (stereo not given in full) [Oxysophocarpine], the “inhibition of cell viability” value was -0.0366 (inactive). For `CNC1CC(N)C(O)C(OC2OC(CO)C(O)C3OC4(OC(C(N)CO)C(O)C(O)C4O)OC23)C1O` (stereo not given) [Hygromycin B], the “inhibition of cell viability” value was 0.829 (active). `CN1[C@@H]2C[C@@H](OC(=O)[C@H](CO)c3ccccc3)C[C@H]1[C@@H]1O[C@@H]12` [Scopolamine HBr trihydrate] was tested, and the “inhibition of cell viability” value was 0.0269 (inactive). With `C=CCCCCCCCCC(=O)O[C@H]1CC[C@H]2[C@@H]3CCC4=CC(=O)C=C[C@]4(C)[C@H]3CC[C@]12C` [Boldenone Undecylenate] the “inhibition of cell viability” value was -0.203 (inactive). `C[C@]12CCC(=O)C=C1CC[C@@H]1[C@@H]2CC[C@@]2(C)[C@H]1CC[C@]2(C)O` [17-Methyltestosterone] was tested, and the “inhibition of cell viability” value was 0.403 (inactive). For `NCCc1ccccc1` [Phenethylamine], the “inhibition of cell viability” value was -0.183 (inactive). `CC(=O)O[C@H]1[C@H]2[C@@H](OC(=O)Cc3ccccc3)[C@@H](C)C[C@]2(OC(C)=O)C(=O)/C(C)=C/[C@@H]2[C@H](CC[C@@]13CO3)C2(C)C` [Euphorbiasteroid] was tested, and the “inhibition of cell viability” value was 0.499 (inactive). `C=C[C@@H]1C2=CCOC(=O)C2=CO[C@H]1O[C@@H]1O[C@H](CO)[C@@H](O)[C@H](O)[C@H]1O` [Gentiopicrin] was tested, and the “inhibition of cell viability” value was -0.0346 (inactive). In the case of `O=c1ccc2cc(O[C@@H]3O[C@H](CO)[C@@H](O)[C@H](O)[C@H]3O)c(O)cc2o1` [Esculin], the “inhibition of cell viability” value is reported as -0.139 (inactive). With `O=C1C[C@@H]2OCC=C3CN4CC[C@]56c7ccccc7N1[C@H]5[C@H]2[C@H]3C[C@H]46` [Strychnine] the “inhibition of cell viability” value was -0.0859 (inactive). In the case of `CN1[C@@H]2CC[C@H]1C[C@@H](OC(=O)[C@H](CO)c1ccccc1)C2` [L-Hyoscyamine], the “inhibition of cell viability” value is reported as 0.305 (inactive). For `COc1ccc2c(c1)[nH]c1c(C)nccc12` [Harmine], the “inhibition of cell viability” value was 0.462 (inactive). `C[C@@H]1C(=O)O[C@H]2[C@H](O)[C@@]34O[C@@H]5OC(=O)[C@H](O)[C@@]56[C@H](C(C)(C)C)[C@H](O)C(OC3=O)[C@]64[C@@]12O` (stereo not given in full) [Ginkgolide C] was tested, and the “inhibition of cell viability” value was -0.00562 (inactive). In the case of `CCC(=O)O[C@H]1CC[C@H]2[C@@H]3CC[C@H]4CC(=O)[C@H](C)C[C@]4(C)[C@H]3CC[C@]12C` [Drostanolone Propionate], the “inhibition of cell viability” value is reported as 0.313 (inactive). `CC(C)(C)[C@]1(O)CC2OC(=O)CC23C(=O)OC2OC(=O)[C@H](O)C231` (stereo not given in full) [Bilobalide] was tested, and the “inhibition of cell viability” value was 0.155 (inactive). With `COC1=C[C@@H]2[C@@H]3Cc4ccc(OC)c(O)c4[C@]2(CCN3C)CC1=O` [Sinomenine hydrochloride] the “inhibition of cell viability” value was -0.0195 (inactive). For `C[C@]12CCC(=O)C=C1CC[C@@H]1[C@@H]2C(=O)C[C@]2(C)C(=O)CC[C@@H]12` [Adrenosterone], the “inhibition of cell viability” value was -0.0418 (inactive). In the case of `N#C[C@H](O[C@@H]1O[C@H](C(=O)O)[C@@H](O)[C@H](O)[C@H]1O)c1ccccc1` [Laetrile], the “inhibition of cell viability” value is reported as 0.0291 (inactive). `C[C@]12CC[C@H](O)C[C@@H]1CC[C@@H]1[C@@H]2CC[C@]2(C)C(=O)CC[C@@H]12` [Epiandrosterone] was tested, and the “inhibition of cell viability” value was -0.0121 (inactive).

Reference: the supplement of paper PMC11634586
